# According to PMC5540273 (PLoS ONE, 2017):
# Tests used:
# Conditions in all cases: concentration: 1 μM, replicates: in singlicate; n = 1
# DAPK1 = system: DAPK1
# DAPK2 = system: DAPK2
# DAPK3 = system: DAPK3
# DCAMKL1 = system: T1, DCAMKL1
# T1 construct: gene DCLK1
# DCAMKL2 = system: T2, DCAMKL2
# T2 construct: gene DCLK2
# DCAMKL3 = system: T3, DCAMKL3
# T3 construct: gene DCLK3
# DDR1 = system: DDR1
# DDR2 = system: DDR2
# DLK = system: T4, DLK
# T4 construct: gene MAP3K12
# DMPK2 = system: T5, DMPK2
# T5 construct: gene CDC42BPG
# DMPK = system: DMPK
# DRAK1 = system: T6, DRAK1
# T6 construct: gene STK17A
# DRAK2 = system: T7, DRAK2
# T7 construct: gene STK17B
# DYRK1A = system: DYRK1A
# DYRK1B = system: DYRK1B
# DYRK2 = system: DYRK2
# EGFR = system: EGFR
# EIF2AK1 = system: EIF2AK1
# EPHA1 = system: EPHA1
# EPHA2 = system: EPHA2
# 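Further: KINOMEscan kinase panel screen.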
SMILES,%Inh (DAPK1) [%],%Inh (DAPK2) [%],%Inh (DAPK3) [%],%Inh (DCAMKL1) [%],%Inh (DCAMKL2) [%],%Inh (DCAMKL3) [%],%Inh (DDR1) [%],%Inh (DDR2) [%],%Inh (DLK) [%],%Inh (DMPK2) [%],%Inh (DMPK) [%],%Inh (DRAK1) [%],%Inh (DRAK2) [%],%Inh (DYRK1A) [%],%Inh (DYRK1B) [%],%Inh (DYRK2) [%],%Inh (EGFR) [%],%Inh (EIF2AK1) [%],%Inh (EPHA1) [%],%Inh (EPHA2) [%]
O=C1NC(=O)C(N2CCc3ccccc32)=C1c1cccc(Cl)c1 [SB-408010],5,0,0,0,21,21,0,0,0,0,7,0,0,0,0,7,0,5,3,15
CN(C1=C(c2ccccc2)C(=O)NC1=O)c1ccccc1 [SB-334860],26,0,8,19,11,0,0,4,9,12,0,3,0,10,9,10,27,6,6,1
Cc1nnc(-c2ccc3ncc(-c4ccc(S(C)=O)cc4)n3c2)o1 (centres unmarked),22,0,0,18,0,0,8,24,0,0,1,0,7,16,66,6,9,6,0,0
[2H]C([2H])(c1cccc(C(F)(F)F)c1C)n1ccn2c(=O)nc(N3CCOCC3)cc12 [GSK2336394],26,0,6,8,18,21,0,0,10,0,0,0,0,16,0,1,28,0,12,8
O=C(c1ccc(-c2cc(-c3c[nH]nc3-c3ccccn3)ccn2)cc1)N1CCOCC1 [GW812171],0,0,11,30,0,0,0,30,0,0,5,0,0,0,0,33,4,0,0,0
Fc1ccc(-c2ncn(CCCN3CCOCC3)c2-c2ccccn2)cc1 [SB-211742],17,0,10,12,0,12,0,27,20,0,17,0,0,11,37,5,12,0,17,31
Cc1c(Cn2c(C)nn3c(=O)cc(N4CCOC(C)C4)nc23)cccc1C(F)(F)F (centres unmarked) [GSK2344444],2,0,0,0,0,21,14,0,0,0,0,1,0,7,0,24,34,0,0,5
O=C(NOCC1CC1)c1ccc(F)c(F)c1Nc1ccc(I)cc1Cl,1,0,0,0,0,0,0,0,1,0,0,0,21,0,0,0,0,0,3,0
O=C(NCCNc1ccnc(Nc2ccc(F)cc2)n1)Nc1ccccc1F [GSK1379880],0,0,9,19,0,24,29,18,0,0,0,0,0,15,6,12,22,0,19,0
Cc1nnc(-c2ccc3occ(-c4ccc(C(C)O)cc4)c3c2)o1 (centres unmarked),7,0,0,13,12,11,12,12,0,3,7,19,36,18,11,0,28,0,0,0
